# Where “and” joins values, the source holds several entries; their conditions need not be identical. Equal entries are not always repeated. This is part of a sample that, as a whole, favours compounds with a hit. Of some 83,000 tested, about 20% had one in any assay.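 A percent growth of 40 corresponds to 60% growth inhibition; 0 means no net growth; -100 means all cells died. Active threshold: below 10.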 Calls of active or inactive are those of the source.
# Tests used:
# Experiment in all cases: NCI-60 one-dose screen, 48 h (100 = growth as untreated, 0 = no growth, -100 = all killed)
# Details in all cases: 10 µM unless noted
# T-47D breast = tested on: T-47D breast
# MDA-MB-435 melanoma = tested on: MDA-MB-435 melanoma
# SW-620 colon = tested on: SW-620 colon
# HCT-116 colon = tested on: HCT-116 colon
# HCC-2998 colon = tested on: HCC-2998 colon
# KM12 colon = tested on: KM12 colon
# MCF7 breast = tested on: MCF7 breast
# BT-549 breast = tested on: BT-549 breast
compound,measurement,setting,value
O=C(N/N=C/c1ccccc1)N/N=C/c1ccccc1,growth,T-47D breast,114% (inactive) and 106% (inactive)
same,growth,MDA-MB-435 melanoma,104% (inactive) and 98.6% (inactive)
same,growth,SW-620 colon,106% (inactive) and 96% (inactive)
same,growth,HCT-116 colon,107% (inactive)
same,growth,HCC-2998 colon,101% (inactive) and 96.3% (inactive)
same,growth,KM12 colon,99.8% (inactive) and 102% (inactive)
CCOc1ccc(Nc2c3ccccc3nc3ccccc23)cc1,growth,T-47D breast,91.5% (inactive) and 13.1% (inactive) and 22.8% (inactive)
same,growth,MDA-MB-435 melanoma,103% (inactive) and 24.5% (inactive) and 30.9% (inactive)
same,growth,SW-620 colon,92.8% (inactive) and 21% (inactive) and 29.1% (inactive)
same,growth,HCT-116 colon,87.6% (inactive) and -13.1% (active) and 13.2% (inactive)
same,growth,KM12 colon,99.8% (inactive) and 18% (inactive) and 33.3% (inactive)
COc1cc(C(=O)N/N=C/c2ccc(N(C)C)cc2)cc(OC)c1OC,growth,T-47D breast,63.3% (inactive)
same,growth,MDA-MB-435 melanoma,-11.9% (active)
same,growth,MCF7 breast,18.3% (inactive)
same,growth,HCT-116 colon,10.1% (inactive)
same,growth,HCC-2998 colon,12% (inactive)
same,growth,KM12 colon,17% (inactive)
c1ccc(N(c2ccccc2)c2ccccc2)cc1,growth,BT-549 breast,106% (inactive)
same,growth,MDA-MB-435 melanoma,104% (inactive)
same,growth,SW-620 colon,103% (inactive)
same,growth,MCF7 breast,117% (inactive)
same,growth,HCT-116 colon,99.6% (inactive)
same,growth,KM12 colon,105% (inactive)
COC(=O)c1ccc(NC(=O)O/N=C(\Cl)C(C)C)cc1,growth,MCF7 breast,-87.1% [100 µM] (active) and -100% [100 µM] (active)
CC(=O)Nc1ccc(O)cc1,growth,T-47D breast,116% (inactive) and 103% (inactive) and 93.9% (inactive)
same,growth,MDA-MB-435 melanoma,105% (inactive) and 109% (inactive) and 110% (inactive)
same,growth,SW-620 colon,106% (inactive) and 108% (inactive) and 103% (inactive)
same,growth,MCF7 breast,100% (inactive) and 68.3% (inactive) and 107% (inactive)
same,growth,HCT-116 colon,100% (inactive) and 120% (inactive) and 104% (inactive)
same,growth,HCC-2998 colon,102% (inactive) and 68.4% (inactive) and 110% (inactive)
same,growth,KM12 colon,99.4% (inactive) and 38.3% (inactive) and 107% (inactive)
CC(=O)C(/C=N/C(N)=O)=C(/C)O,growth,BT-549 breast,101% (inactive)
same,growth,MDA-MB-435 melanoma,103% (inactive)
same,growth,SW-620 colon,105% (inactive)
same,growth,MCF7 breast,106% (inactive)
same,growth,HCT-116 colon,105% (inactive)
same,growth,HCC-2998 colon,106% (inactive)
same,growth,KM12 colon,111% (inactive)
COc1ccc(-c2cn[nH]c2-c2cc(OC)c(OC)c(OC)c2)cc1N,growth,T-47D breast,73% (inactive) and 86.7% (inactive)
same,growth,MDA-MB-435 melanoma,-47.4% (active) and -19% (active)
same,growth,MCF7 breast,21.6% (inactive) and 15.8% (inactive)
same,growth,HCT-116 colon,3.95% (active) and 7.78% (active)
same,growth,HCC-2998 colon,13.7% (inactive) and 23% (inactive)
same,growth,KM12 colon,9.16% (active) and 16.9% (inactive)
NC1N=C(c2ccc(Cl)cc2)C2=C(N1)c1ccccc1CC2 (stereo not drawn),growth,MCF7 breast,13.4% [100 µM] (inactive) and -96.2% [100 µM] (active)
Cc1ccc2c(/C=C/c3ccc(N(C)C)cc3)ccc(C(C)C)cc1-2,growth,MCF7 breast,57.7% [100 µM] (inactive) and 75.6% [100 µM] (inactive)
CN(C)c1ccc(/C=N/n2c(-c3ccccc3)nc3ccccc3c2=O)cc1,growth,MCF7 breast,40.4% [100 µM] (inactive) and 21.1% [100 µM] (inactive)
COc1ccc(-c2nc3ccccc3c(=S)n2OC(C)=O)cc1,growth,MCF7 breast,8.58% [25 µM] (active) and -23% [25 µM] (active)
CO/C(N)=C(\C#N)N=Cc1ccc2ccccc2c1,growth,MCF7 breast,8.6% [100 µM] (active) and 1.15% [100 µM] (active)
O=C(O)COc1cc(-c2ccccc2F)nc2cc3c(cc12)OCO3,growth,MCF7 breast,86.4% [100 µM] (inactive) and 58% [100 µM] (inactive)
C=C1C2CCC3C4(C)CCCC(C)(C(=O)O)C4CCC3(C2)C1OC(=O)/C(C)=C/C (stereo not drawn),growth,MCF7 breast,1.75% [100 µM] (active) and 65.7% [100 µM] (inactive)
COc1cc([C@H]2OC[C@H]3[C@@H]2CO[C@@H]3c2cc(OC)c3c(c2)OCO3)cc(OC)c1OC,growth,MCF7 breast,18.5% [100 µM] (inactive) and 2.61% [100 µM] (active)
O=c1c2ccccc2nc(-c2ccccc2)n1/N=C/c1ccccc1[N+](=O)[O-],growth,MCF7 breast,65.7% [100 µM] (inactive) and 73.8% [100 µM] (inactive)
CC1=C2NCN(C)N=C2C(C#N)(C#N)C1(C#N)C#N,growth,MCF7 breast,-60.6% [100 µM] (active) and -73.1% [100 µM] (active)
Cc1coc2c1C(OC(=O)C(C)C)C1(C)C(C)CCC(O)C1C2=O (stereo not drawn),growth,MCF7 breast,21.2% [100 µM] (inactive) and 6.5% [100 µM] (active)
Cc1ccc(/C=N/Nc2ccccn2)s1,growth,MCF7 breast,13.4% [100 µM] (inactive) and 0.177% [100 µM] (active)
Cc1cc2nn(C3CCCO3)nc2cc1C (stereo not drawn),growth,MCF7 breast,79.7% [100 µM] (inactive) and 92.9% [100 µM] (inactive)
CC(=Nc1ccncc1)C(C)=Nc1ccncc1,growth,MCF7 breast,-47.5% [100 µM] (active) and -27.7% [100 µM] (active)
Cc1ccc(NC(=O)/C(=N\NC(N)=O)c2c(O)c3ccccc3[nH]c2=O)cc1,growth,MCF7 breast,92.8% [100 µM] (inactive) and 85.4% [100 µM] (inactive)
CCC(c1ccc(N(C)C)cc1)C1NC(=S)NC1=O (stereo not drawn),growth,MCF7 breast,37.9% [100 µM] (inactive) and 10.5% [100 µM] (inactive)
CCC1OC2(C)CC(C#N)(C#N)C1(C#N)C(=N)O2 (stereo not drawn),growth,MCF7 breast,39.8% [100 µM] (inactive)
CC1(C)S[C@H](CN)N[C@H]1C(=O)OC(c1ccccc1)c1ccccc1,growth,MCF7 breast,-8.91% [100 µM] (active) and -100% [100 µM] (active)
OCc1ccccc1OC1OC(CO)C(O)C(O)C1O (stereo not drawn),growth,MCF7 breast,120% [100 µM] (inactive) and 82.9% [100 µM] (inactive)
Clc1ccc(C2NN=C3c4ccccc4OCC32)cc1 (stereo not drawn),growth,MCF7 breast,-15.5% [100 µM] (active) and -82.5% [100 µM] (active)
C[C@@H]1C[C@@H]2OC(=O)[C@]3(C)[C@H]2[C@@H](OC3(C)O)[C@]2(C)C(=O)C=C[C@@H]12 (stereo partly drawn),growth,MCF7 breast,-67.1% [100 µM] (active) and -81.7% [100 µM] (active)
COc1cc2c3cc1Oc1c(OC)c(OC)cc4c1C(Cc1ccc(O)c(c1)-c1cc(ccc1OC)CC3N(C)CC2)N(C)CC4 (stereo not drawn),growth,MCF7 breast,10.3% [100 µM] (inactive) and -92.9% [100 µM] (active)
CCCCCC(O)(CCCCC)CCCCCCCCC1=C(O)c2ccccc2C(=O)C1=O,growth,MCF7 breast,-37.7% [100 µM] (active) and -36.7% [100 µM] (active)
COc1c(OC)c(OC)c2c(c1OC)c(=O)c1ccccc1n2C,growth,MCF7 breast,65.5% [100 µM] (inactive) and -50% [100 µM] (active)
C/C(=C\COc1cc(O)c2c(c1)C(=O)c1cc(C)cc(O)c1C2=O)CCC1OC1(C)C (stereo not drawn),growth,MCF7 breast,20.6% [100 µM] (inactive) and 2.66% [100 µM] (active)
CCC/C(Cl)=N/OC(=O)Nc1cccc(F)c1,growth,MCF7 breast,-73.4% [100 µM] (active) and -100% [100 µM] (active)
Cc1ccc(/C=C2/N=C(N/N=C\c3ccccc3)NC2=O)cc1,growth,MCF7 breast,1.56% [100 µM] (active) and 22.5% [100 µM] (inactive)
COc1ccccc1-c1n[nH]c(-c2ccccc2O)n1,growth,MCF7 breast,61.5% [100 µM] (inactive) and 21.6% [100 µM] (inactive)
N#Cc1nc(-c2cccc(-c3nc(C#N)c(N)o3)n2)oc1N,growth,MCF7 breast,58.8% [100 µM] (inactive) and -19.4% [100 µM] (active)
CCOC(=O)COc1cc(-c2ccccc2)nc2cc(F)ccc12,growth,MCF7 breast,49.3% [100 µM] (inactive) and 35.8% [100 µM] (inactive)
Clc1c(Cl)c(Cl)c2nn(C3CCCO3)nc2c1Cl (stereo not drawn),growth,MCF7 breast,15.9% [100 µM] (inactive) and -100% [100 µM] (active)
Cc1ccc(OCC2OC(n3cnc4nc(Cl)nc(Cl)c43)CC2Oc2ccc(C)cc2)cc1 (stereo not drawn),growth,MCF7 breast,0.206% [100 µM] (active) and -99.2% [100 µM] (active)
Cc1ccc(NC(=O)/C(Cc2cc(=O)oc3cc(O)ccc23)=N\NC(C)(C)C)cc1C,growth,MCF7 breast,117% [100 µM] (inactive) and 97.1% [100 µM] (inactive)
CC(C)/C(Cl)=N/OC(=O)Nc1cccc(C(F)(F)F)c1,growth,MCF7 breast,-79.5% [100 µM] (active) and -84.4% [100 µM] (active)
CNC(=S)/C(=N\Nc1nc[nH]c1C(N)=O)C(N)=S,growth,MCF7 breast,10.6% [100 µM] (inactive) and 4.26% [100 µM] (active)
CC(=O)c1ccc(NC(=O)/C(CC(=O)/C=C/c2ccccc2)=N/NC(N)=S)cc1,growth,MCF7 breast,52.9% [100 µM] (inactive) and 4.14% [100 µM] (active)
C=CCn1c2c(c3ccccc3c1=O)C(=O)c1ccccc1-2,growth,MCF7 breast,68.3% [100 µM] (inactive) and 23.2% [100 µM] (inactive)
COC(=O)C1=CO[C@@H](OC2OC(CO)C(O)C(O)C2O)[C@H]2[C@@H](C)[C@@H](O)[C@@H](O)[C@@H]12 (stereo partly drawn),growth,MCF7 breast,95.3% [100 µM] (inactive) and 91.8% [100 µM] (inactive)
Cc1ccc(OCC2OC(n3cnc4nc(N)nc(Cl)c43)CC2Oc2ccc(C)cc2)cc1 (stereo not drawn),growth,MCF7 breast,45.4% [100 µM] (inactive) and -87.9% [100 µM] (active)
